According to PubChem BioAssay AID1159580 (chemical genetic matrix, 2015):
Several values for one entry are separate records, joined by “and”; a condition that tells them apart may be missing. Equal entries are not always repeated. Out of some 5,500 compounds screened, about 2,000 (36%) were called active. Another 18% or so got no clear call; they are omitted. No stated cut-off is given here; in the data, active means normalized growth mostly below about 0.91 (no sharp cut-off); inconclusive means no clear call, values can overlap the other calls; inactive means mostly above about 0.92. This is one part of the list.

Assay: chemical genetic growth profiling, strain panel (AID 1159580);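 further: tested at 20 µM; growth read once vehicle control cultures reached saturation at 30 °C; 1 = growth at the plate median or of vehicle wells; lower values mean less growth of the strain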
Conditions: S. cerevisiae deletion strains, growth OD

Measured: normalized growth

NC(=O)N/N=C\c1ccc([N+](=O)[O-])o1
inactive: locus YAL021C, strain ccr4, active compounds read low 0.987 | locus YAL026C, strain drs2, active compounds read low 0.988 | locus YAL030W, strain snc1, active compounds read low 1 | locus YBL061C, strain skt5, active compounds read low 0.997 | locus YBR009C, strain hhf1, active compounds read low 0.978 | locus YBR021W, strain FUR4, active compounds read low 1.02 | locus YBR023C, strain chs3, active compounds read low 0.996 | locus YBR171W, strain sec66, active compounds read low 1.01 | locus YBR229C, strain ROT2, active compounds read low 0.997 | locus YBR231C, strain swc5, active compounds read low 0.993 | locus YBR279W, strain paf1, active compounds read low 0.995 | locus YCL011C, strain gbp2, active compounds read low 0.986 | locus YCL016C, strain dcc1, active compounds read low 0.992 | locus YCL029C, strain bik1, active compounds read low 0.99 | locus YCL061C, strain MRC1, active compounds read low 1.01 | locus YCL069W, strain vba3, active compounds read low 1 | locus YCR088W, strain abp1, active compounds read low 0.972 | locus YDL005C, strain med2, active compounds read low 0.989 | locus YDL035C, strain GPR1, active compounds read low 1.01 | locus YDL040C, strain nat1, active compounds read low 0.995 | locus YDL074C, strain BRE1, active compounds read low 1.08 | locus YDL101C, strain DUN1, active compounds read low 0.993 | locus YDL134C, strain PPH21, active compounds read low 1 | locus YDL185W, strain tfp1, active compounds read low 0.963 | locus YDL192W, strain arf1, active compounds read low 0.99 | locus YDR001C, strain nth1, active compounds read low 0.991 | locus YDR069C, strain doa4, active compounds read low 0.975 | locus YDR101C, strain arx1, active compounds read low 0.977 | locus YDR137W, strain rgp1, active compounds read low 1.04 | locus YDR159W, strain sac3, active compounds read low 0.993 | locus YDR162C, strain NBP2, active compounds read low 1.01 | locus YDR195W, strain ref2 0.967 | locus YDR297W, strain sur2, active compounds read low 0.991 | locus YDR318W, strain mcm21, active compounds read low 0.983 | locus YDR334W, strain swr1, active compounds read low 0.992 | locus YDR335W, strain msn5, active compounds read low 0.999 | locus YDR388W, active compounds read low 0.984 | locus YDR392W, strain spt3, active compounds read low 0.925 | locus YDR502C, strain sam2, active compounds read low 0.978 | locus YEL003W, strain gim4, active compounds read low 1 | locus YEL037C, strain rad23, active compounds read low 1 | locus YEL061C, strain CIN8 (second series), active compounds read low 1 | locus YEL061C, strain CIN8, active compounds read low 1.02 | locus YER015W, strain faa2, active compounds read low 0.962 | locus YER016W, strain bim1, active compounds read low 0.968 | locus YER110C, active compounds read low 0.966 | locus YER111C, strain swi4, active compounds read low 1.01 | locus YER155C, strain BEM2 (second series), active compounds read low 0.962 | locus YER155C, strain BEM2, active compounds read low 0.994 | locus YER167W, strain BCK2, active compounds read low 1 | locus YFR010W, strain ubp6, active compounds read low 0.985 | locus YGL078C, strain dbp3, active compounds read low 0.995 | locus YGL086W, strain mad1, active compounds read low 0.971 | locus YGL167C, strain pmr1, active compounds read low 0.994 | locus YGL173C, strain kem1, active compounds read low 1.01 | locus YGL227W, strain vid30, active compounds read low 1.01 | locus YGL240W, strain doc1, active compounds read low 0.952 | locus YGL248W, strain PDE1, active compounds read low 0.999 | locus YGL253W, strain hxk2, active compounds read low 1.01 | locus YGR135W, strain pre9, active compounds read low 0.989 | locus YGR229C, strain SMI1, active compounds read low 1.07 | locus YGR252W, strain gcn5, active compounds read low 0.951 | locus YHR013C, strain ard1, active compounds read low 1.01 | locus YHR027C, strain rpn1, active compounds read low 0.988 | locus YHR030C, strain SLT2, active compounds read low 0.992 and 0.97 | locus YHR079C, strain IRE1 (second series), active compounds read low 0.978 | locus YHR079C, strain IRE1, active compounds read low 0.96 | locus YHR094C, strain hxt1, active compounds read low 0.982 | locus YHR129C, strain ARP1, active compounds read low 0.999 | locus YHR142W, strain chs7, active compounds read low 1.02 | locus YHR200W, strain rpn10, active compounds read low 0.989 | locus YIL066C, strain RNR3, active compounds read low 1.01 | locus YIL073C, strain SPO22, active compounds read low 0.975 | locus YIL125W, strain kgd1, active compounds read low 0.983 | locus YIR030C, strain dcg1, active compounds read low 0.989 | locus YJL092W, strain hpr5, active compounds read low 0.997 | locus YJL095W, strain BCK1 (second series), active compounds read low 0.992 | locus YJL095W, strain BCK1, active compounds read low 0.985 and 0.968 | locus YJL115W, strain asf1, active compounds read low 1.02 | locus YJL129C, strain trk1, active compounds read low 1.05 | locus YJL134W, strain LCB3, active compounds read low 1 | locus YJL154C, strain vps35, active compounds read low 0.992 | locus YJL164C, strain tpk1, active compounds read low 0.966 | locus YJL166W, strain qcr8, active compounds read low 0.984 | locus YJL168C, strain set2, active compounds read low 0.979 | locus YJL187C, strain SWE1 (second series), active compounds read low 0.998 | locus YJL187C, strain SWE1, active compounds read low 0.996 | locus YJR043C, strain POL32, active compounds read low 0.977
